Pf growth 48h: inhibits P. falciparum growth in the first generation, 48 h | 5.9% of 310,000 active | P. falciparum luciferase growth in erythrocytes, 48 h | Potency, µM (doses to about 28.7 µM), for inactives: at the highest dose activity change, negative = inhibition, hits mostly inhibitors | AID 504832; also: % is scaled to controls: 0 for no effect and ±100 for the full control effect
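A one-generation exposure of luciferase-tagged malaria parasites in RPMI 1640/Albumax erythrocyte culture, 37 C and 5% CO2. Inhibition is inferred from decreased luminescence after adding detection reagent.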
Pf growth 96h: P. falciparum growth inhibition at 96 hour, primary screen for plastid delayed-death inhibitors; P. falciparum luciferase reporter growth, 96 h; Potency, µM (series often up to 28.7 µM), for inactives: at the highest dose activity change, negative = inhibition, most hits filed as inhibitors; 6.9% of 320,000 active; AID 504834; also: % is scaled to controls: 0 for no effect and ±100 for the full control effect
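Erythrocytes infected with luciferase-expressing P. falciparum were dispensed at 2% hematocrit and 0.05% parasitemia (final), then incubated with compounds 96 hours at 37 C in 5% CO2. Luminescence after detection reagent addition reported growth.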
NS1 function inh: inhibitors of influenza NS1 protein function. Potency, µM (titrated, usually from 46.1 µM), without a hit: at the highest dose activity, positive = more growth. 0.4% of 270,000 active; calls by dose curve; also: actives are rising curves; nearly all actives have a fitted effect of over 50% in size
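Growth recovery, yeast-based: influenza A NS1 expressed in S. cerevisiae causes slow growth, and suppressors are detected by OD600. The parent strain without NS1 is used as positive control.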
SARS PLpro yeast: SARS-CoV PLP inhibition in yeast; S. cerevisiae expressing SARS-CoV PLpro, growth rescue; Potency, µM (top dose mostly 32.9 µM), for inactives: at the top dose activity, positive = growth rescue, hits mostly activators; 0.19% of 330,000 active; AID 485353; calls by dose curve; also: 0% is about no effect; nearly all actives have a fitted effect of over 55% in size
* = called active by the depositor. In the library only some 10% were active in any assay of this set; here they are far more common. Unless noted, calls follow the shape of the dose curve; as a rule, active = well fitted inhibition curve with a large enough effect; inconclusive = small, poorly fitted or top-dose-only effect, or another doubt; inactive = no such curve, though single readings can be large or run the other way. Potency is read from the fitted curve at half-maximal effect.

For CCOc1ccc(C(C)=O)cc1COC(=O)CCc1cc(OC)c(OC)c(OC)c1 the results were Pf growth 48h inconclusive, Pf growth 96h 8.28µM*, NS1 function inh -15.1% and SARS PLpro yeast 2.9%.
For CN1CCc2cc(Cl)c(O)cc2[C@H]2c3ccccc3CC[C@@H]21 the results were Pf growth 48h 12µM* and Pf growth 96h 9.53µM*.
COc1ccc(N2CCN(C(=O)CNC(=O)c3nn(-c4ccc(OC)cc4)c(=O)c4ccccc34)CC2)cc1 was read as Pf growth 48h 0.0%, Pf growth 96h 14.7µM*, NS1 function inh -10.8% and SARS PLpro yeast 0.9%.
CCc1noc(C)c1C(=O)N1CCCC(N2CCN(c3cccc(Cl)c3)CC2)C1 (stereo not drawn) was read as Pf growth 48h inconclusive, Pf growth 96h inconclusive, NS1 function inh -5.2% and SARS PLpro yeast 13.5%.
Screening CCOc1ccccc1NC(=O)N1CCCC(c2nc3c(nnn3Cc3ccc(C)cc3)c(=O)[nH]2)C1 (stereo not drawn) returned Pf growth 48h 4.15µM*, Pf growth 96h 0.0%, NS1 function inh -41.3% and SARS PLpro yeast -3.9%.
For Clc1ccc(CN2CC[C@H]3C=CCc4cccc(c43)C2)cc1 the results were Pf growth 48h 3.7µM*, Pf growth 96h 1.85µM* and SARS PLpro yeast -5.8%.
For O=C(Nc1ccn(-c2ccccc2)n1)c1ccc(S(=O)(=O)N2CCCCCC2)cc1 the results were Pf growth 48h 1.04µM*, Pf growth 96h inconclusive, NS1 function inh -127.2% and SARS PLpro yeast 2.5%.
`COc1ccc(N2C(N)=NC(N)=NC2(C)C)cc1` gave Pf growth 48h 0.0329µM*, Pf growth 96h inconclusive, NS1 function inh 15.6% and SARS PLpro yeast 4.3%.
COc1ccc(-c2coc3cc(OC4OC(CO)C(O)C(O)C4O)ccc3c2=O)cc1 (stereo not drawn) was read as Pf growth 48h 30.1%, Pf growth 96h 11.7µM*, NS1 function inh 0.8% and SARS PLpro yeast 0.0%.
COc1cc(OC)c2c(C)cc(=O)oc2c1C(CCN1CCOCC1)c1ccc(N(C)C)cc1 (stereo not drawn) was read as Pf growth 48h 10.4µM*, Pf growth 96h inconclusive, NS1 function inh -11.2% and SARS PLpro yeast 0.2%.
`Cc1ccc(N=C(N)N=C(N)N)cc1` gave Pf growth 48h 9.28µM*, Pf growth 96h inconclusive, NS1 function inh -0.6% and SARS PLpro yeast 1.9%.
CCCCN(C(=O)c1cc2c(s1)CCC2)c1c(N)n(CCC)c(=O)[nH]c1=O was read as Pf growth 48h 3.7%, Pf growth 96h 25.4% and SARS PLpro yeast -3.2%.
`O=S(=O)(Cc1ccc(Cl)cc1)NCc1ccc2c(c1)OCO2` gave Pf growth 48h 31.2%, Pf growth 96h inconclusive, NS1 function inh -10.0% and SARS PLpro yeast 0.2%.
For COc1ccc(C(=O)NNC(=O)C23CC4CC(CC(C4)C2)C3)cc1OC the results were Pf growth 48h inconclusive, Pf growth 96h -13.7% and SARS PLpro yeast -5.4%.
`Cc1ccc(S(=O)(=O)CCC(=O)Nc2nnc(-c3cccs3)o2)cc1` gave Pf growth 48h -7.5%, Pf growth 96h inconclusive and SARS PLpro yeast 2.6%.
Screening COc1ccc(/C=c2\s/c(=C\C(=O)C(C)(C)C)[nH]c2=O)cc1O returned Pf growth 48h inconclusive, Pf growth 96h 4.15µM*, NS1 function inh -3.6% and SARS PLpro yeast -0.8%.
Screening [O-]/C(=C(\C(=S)Nc1cccc2ccccc12)[n+]1ccccc1)c1ccc2c(c1)OCCO2 returned Pf growth 96h 5.86µM*, NS1 function inh 15.6% and SARS PLpro yeast 4.3%.
`O=C(OCc1c(-c2ccccc2)ncc2ccccc12)c1cccc(Br)c1` gave Pf growth 48h inconclusive, Pf growth 96h inconclusive and SARS PLpro yeast 0.9%.
For CCCCOC(=O)CSC1=C(C#N)C(c2cccnc2)C(C(=O)OCC)=C(c2ccccc2)N1 (stereo not drawn) the results were Pf growth 48h inconclusive, Pf growth 96h inconclusive and SARS PLpro yeast -0.3%.
For COc1cc(C(=O)Nc2nnc(C)s2)c([N+](=O)[O-])cc1OC the results were Pf growth 48h 22.9%, Pf growth 96h 23.5%, NS1 function inh -1.7% and SARS PLpro yeast 0.2%.
For CCC(C)c1ccccc1N1CC(C(=O)Nc2ccccc2N2CCCC2)CC1=O (stereo not drawn) the results were Pf growth 48h inconclusive, Pf growth 96h inconclusive, NS1 function inh 0.1% and SARS PLpro yeast 4.9%.
Screening Cc1nc(Sc2ccc(Cl)cc2)c(C#N)c(C)c1[N+](=O)[O-] returned Pf growth 48h inconclusive, Pf growth 96h 11.7µM*, NS1 function inh -3.0% and SARS PLpro yeast 0.7%.
CC(=O)Nc1cccc(OCC(=O)Nc2sccc2C(N)=O)c1 was read as Pf growth 48h 96.9%, Pf growth 96h 163.4%, NS1 function inh 0.2% and SARS PLpro yeast 0.3%.
c1ccc(CNCCC(Cc2ccccc2)c2ccco2)cc1 (stereo not drawn) was read as Pf growth 48h inconclusive, Pf growth 96h -14.1%, NS1 function inh 2.7% and SARS PLpro yeast -1.8%.
COc1ccc(CN(C)CC(O)COC(c2ccc(OC)cc2)c2ccc(OC)cc2)cc1 (stereo not drawn) was read as Pf growth 48h 13.1µM*, Pf growth 96h inconclusive, NS1 function inh 2.7% and SARS PLpro yeast 1.9%.
`CC(C)Oc1ccc(S(=O)(=O)N2CCOCC2)cc1NC(=O)C1=COCCO1` gave Pf growth 48h inconclusive, Pf growth 96h 11.7µM* and SARS PLpro yeast -2.5%.
O=C1NC(=O)/C(=C\c2ccc(N3CCOCC3)o2)N1 was read as Pf growth 48h 7.38µM*, Pf growth 96h inconclusive and SARS PLpro yeast 1.1%.
CN(C)CCn1nnnc1SCC1=C(C(=O)O)N2C(=O)[C@@H](NC(=O)Cc3csc(N)n3)[C@@H]2SC1 was read as Pf growth 48h inconclusive and Pf growth 96h 6.42µM*.
`CN(C)CCNc1nc(-c2ccco2)c2c(c1C#N)CC(C)(C)OC2` gave Pf growth 48h -4.1%, Pf growth 96h inconclusive, NS1 function inh -3.7% and SARS PLpro yeast 0.9%.
Screening COC(=O)[C@H](CCSC)NC(=O)Cn1cnc2c(OCc3ccccc3)ncnc21 returned SARS PLpro yeast -2.4%.
Screening Cc1cccc(Nc2nnc(-c3ccc(C(=O)N4C[C@H]5C[C@H](C4)c4cccc(=O)n4C5)cc3)c3ccccc23)c1 returned Pf growth 48h inconclusive, Pf growth 96h 3.7µM*, NS1 function inh -0.3% and SARS PLpro yeast 1.2%.
COc1cccc(NC(=S)NCc2ccc3c(c2)cc(C)n3C)c1 was read as Pf growth 48h -19.0%, Pf growth 96h -124.7% and SARS PLpro yeast -0.9%.
For CCC1(c2ccccc2)CCC(=O)NC1=O (stereo not drawn) the results were Pf growth 48h 19µM* and Pf growth 96h inconclusive.

Assay outcomes as filed in PubChem BioAssay.
